Data: the supplement of paper PMC10849652
About 8,800 targets were measured; listed, in parts, are those with a hit and a random draw of the rest. About 0.5% of all pairs of compound and target were hits. A number with no mark means an inactive call.

Legend:
Test in all cases: log2 fold change, soluble protein after heating vs DMSO (PISA); higher = thermal stabilisation; K562 lysate, 10 uM; active = over 0.2 and 3.5 SD of the protein, either way, in both replicates (recomputed)
ibrutinib = compound: C=CC(=O)N1CCC[C@@H](n2nc(-c3ccc(Oc4ccccc4)cc3)c3c(N)ncnc32)C1 [ibrutinib]
Summary of the method: (§1)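 Log-two fold change in thermal stability relative to solvent controls is reported from duplicates. For each sample, crude K562 extract from dounce-homogenised pellets in PBS pH 7.4 with 1 mM MgCl2, at 1 mg/mL protein, was treated with 10 μM compound for 30 min. Aliquots heated for 3 min across 48°C-58°C were pooled, brought to 0.5% NP-40 at 4°C and cleared at 21,000xg for 90 min. The supernatant was quantified by TMTpro 16plex LC-MS/MS with channel sums equalised.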

[1] = compound: CC(=O)c1cnc2ccc(-c3cc(Cl)c(O)c(Cl)c3)nc2c1N[C@H]1CC[C@H](CN(C)C)CC1
Summary of the method: as §1

ralimetinib = compound: CC(C)(C)Cn1c(N)nc2ccc(-c3[nH]c(C(C)(C)C)nc3-c3ccc(F)cc3)nc21 [ralimetinib]
Summary of the method: as §1

[2] = compound: CC(C)(O)CC(=O)NCCn1ccc2ncnc(Nc3ccc(Oc4cccc(C(F)(F)F)c4)c(Cl)c3)c21
Summary of the method: as §1

[3] = compound: CC(C)C1=C2N=C(C=C(N2N=C1)NCC3=CC=CC=C3)NCCCCCCN
Summary of the method: as §1

[4] = compound: CC1=C(C(CC(=O)N1)C2=CC=C(C=C2)C(F)(F)F)C(=O)NC3=C(C=C4C(=C3)C=NN4)F
Summary of the method: as §1

[5] = compound: CC1=C(C2=C(C=C1)C(=O)C3=CC=CC=C3N2CCCN)C
Summary of the method: as §1

[6] = compound: CC1=C(C=C(C=C1)NC(=O)C2=CC(=CC=C2)C(C)(C)C#N)NC3=CC4=C(C=C3)N=CN(C4=O)C
Summary of the method: as §1

[7] = compound: CC1=C(C=C(C=C1)NC(=O)C2=CC(=CC=C2)N(C)C)NC(=O)C3=CC=C(C=C3)O
Summary of the method: as §1

[8] = compound: CC1=CC=C(C=C1)SC2=C3C=C(SC3=CN=C2)C(=O)N
Summary of the method: as §1

UniProt Q9UPW5, sequence (Q9UPW5 whole entry, looked up): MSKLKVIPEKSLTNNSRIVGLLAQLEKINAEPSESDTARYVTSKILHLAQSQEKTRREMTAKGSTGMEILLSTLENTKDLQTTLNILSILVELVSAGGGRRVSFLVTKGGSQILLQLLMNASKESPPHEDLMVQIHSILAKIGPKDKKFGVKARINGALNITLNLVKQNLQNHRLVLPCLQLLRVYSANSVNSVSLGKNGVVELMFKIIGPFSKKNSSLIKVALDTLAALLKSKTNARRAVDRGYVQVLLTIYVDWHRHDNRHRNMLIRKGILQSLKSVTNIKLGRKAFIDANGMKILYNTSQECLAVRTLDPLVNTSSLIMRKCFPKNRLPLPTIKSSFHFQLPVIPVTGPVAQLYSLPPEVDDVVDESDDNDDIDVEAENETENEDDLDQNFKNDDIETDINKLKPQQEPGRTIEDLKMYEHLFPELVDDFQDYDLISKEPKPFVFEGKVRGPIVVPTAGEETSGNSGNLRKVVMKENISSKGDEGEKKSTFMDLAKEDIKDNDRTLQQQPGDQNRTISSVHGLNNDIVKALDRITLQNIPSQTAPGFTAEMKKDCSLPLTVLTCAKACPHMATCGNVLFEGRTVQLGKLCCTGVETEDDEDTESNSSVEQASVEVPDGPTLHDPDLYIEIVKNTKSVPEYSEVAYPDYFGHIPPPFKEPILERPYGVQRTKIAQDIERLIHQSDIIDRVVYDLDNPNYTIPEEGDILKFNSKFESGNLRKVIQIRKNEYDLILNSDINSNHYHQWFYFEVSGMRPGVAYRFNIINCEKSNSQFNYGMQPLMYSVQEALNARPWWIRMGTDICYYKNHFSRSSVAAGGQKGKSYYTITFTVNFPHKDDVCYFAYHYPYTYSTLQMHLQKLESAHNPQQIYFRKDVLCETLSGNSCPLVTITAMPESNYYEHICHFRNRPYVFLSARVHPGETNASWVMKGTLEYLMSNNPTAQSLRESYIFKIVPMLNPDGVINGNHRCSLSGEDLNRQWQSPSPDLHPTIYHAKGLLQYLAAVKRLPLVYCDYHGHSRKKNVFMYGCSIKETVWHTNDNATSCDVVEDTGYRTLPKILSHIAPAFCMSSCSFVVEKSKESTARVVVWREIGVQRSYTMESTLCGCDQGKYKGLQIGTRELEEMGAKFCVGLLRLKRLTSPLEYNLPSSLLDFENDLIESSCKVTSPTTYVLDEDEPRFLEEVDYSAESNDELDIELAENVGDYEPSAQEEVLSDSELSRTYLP
UniProt P27144, sequence (P27144 whole entry, looked up): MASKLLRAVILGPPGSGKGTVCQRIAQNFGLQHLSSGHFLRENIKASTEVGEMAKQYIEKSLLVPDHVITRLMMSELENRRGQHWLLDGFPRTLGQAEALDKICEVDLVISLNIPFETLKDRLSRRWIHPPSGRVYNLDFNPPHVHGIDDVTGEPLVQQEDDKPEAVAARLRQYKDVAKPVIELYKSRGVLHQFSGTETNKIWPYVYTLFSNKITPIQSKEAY
UniProt Q8NB46, sequence (Q8NB46 whole entry, looked up): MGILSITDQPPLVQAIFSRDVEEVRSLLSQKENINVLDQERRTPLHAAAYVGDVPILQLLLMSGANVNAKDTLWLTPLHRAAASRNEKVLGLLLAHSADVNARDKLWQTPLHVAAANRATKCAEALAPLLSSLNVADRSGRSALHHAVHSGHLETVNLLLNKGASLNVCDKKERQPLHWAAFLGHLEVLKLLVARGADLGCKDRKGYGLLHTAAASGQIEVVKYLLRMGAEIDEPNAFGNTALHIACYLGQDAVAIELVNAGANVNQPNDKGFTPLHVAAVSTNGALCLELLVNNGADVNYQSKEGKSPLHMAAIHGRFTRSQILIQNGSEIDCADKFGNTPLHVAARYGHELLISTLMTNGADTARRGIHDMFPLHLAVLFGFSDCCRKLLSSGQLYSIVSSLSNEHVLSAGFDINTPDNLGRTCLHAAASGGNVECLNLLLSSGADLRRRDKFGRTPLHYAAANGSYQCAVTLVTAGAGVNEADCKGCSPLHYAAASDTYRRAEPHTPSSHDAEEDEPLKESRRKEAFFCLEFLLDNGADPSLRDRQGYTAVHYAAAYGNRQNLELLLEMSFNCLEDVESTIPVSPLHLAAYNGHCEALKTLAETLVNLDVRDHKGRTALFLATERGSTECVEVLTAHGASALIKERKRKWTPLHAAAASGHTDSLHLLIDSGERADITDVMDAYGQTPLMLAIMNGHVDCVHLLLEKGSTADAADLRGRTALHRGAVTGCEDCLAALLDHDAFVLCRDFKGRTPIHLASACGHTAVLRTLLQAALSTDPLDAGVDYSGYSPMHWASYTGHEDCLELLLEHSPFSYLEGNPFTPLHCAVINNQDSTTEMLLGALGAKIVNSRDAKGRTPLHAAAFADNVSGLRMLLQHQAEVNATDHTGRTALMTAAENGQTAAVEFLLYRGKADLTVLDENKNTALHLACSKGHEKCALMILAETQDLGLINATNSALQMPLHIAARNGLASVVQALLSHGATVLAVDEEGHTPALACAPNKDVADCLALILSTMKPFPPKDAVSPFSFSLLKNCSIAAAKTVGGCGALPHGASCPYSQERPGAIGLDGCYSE
UniProt Q9UH62, sequence (Q9UH62 whole entry, looked up): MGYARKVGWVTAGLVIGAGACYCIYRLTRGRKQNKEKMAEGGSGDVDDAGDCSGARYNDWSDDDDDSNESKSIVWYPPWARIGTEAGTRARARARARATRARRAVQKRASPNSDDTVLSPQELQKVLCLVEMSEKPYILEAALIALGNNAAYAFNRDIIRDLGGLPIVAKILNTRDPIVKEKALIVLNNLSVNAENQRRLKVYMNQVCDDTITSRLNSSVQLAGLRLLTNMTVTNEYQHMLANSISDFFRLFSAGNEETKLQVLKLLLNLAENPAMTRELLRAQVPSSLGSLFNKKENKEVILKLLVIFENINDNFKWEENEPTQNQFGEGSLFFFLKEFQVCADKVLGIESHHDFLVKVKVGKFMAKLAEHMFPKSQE
UniProt Q9UKV3, sequence (Q9UKV3 whole entry, looked up): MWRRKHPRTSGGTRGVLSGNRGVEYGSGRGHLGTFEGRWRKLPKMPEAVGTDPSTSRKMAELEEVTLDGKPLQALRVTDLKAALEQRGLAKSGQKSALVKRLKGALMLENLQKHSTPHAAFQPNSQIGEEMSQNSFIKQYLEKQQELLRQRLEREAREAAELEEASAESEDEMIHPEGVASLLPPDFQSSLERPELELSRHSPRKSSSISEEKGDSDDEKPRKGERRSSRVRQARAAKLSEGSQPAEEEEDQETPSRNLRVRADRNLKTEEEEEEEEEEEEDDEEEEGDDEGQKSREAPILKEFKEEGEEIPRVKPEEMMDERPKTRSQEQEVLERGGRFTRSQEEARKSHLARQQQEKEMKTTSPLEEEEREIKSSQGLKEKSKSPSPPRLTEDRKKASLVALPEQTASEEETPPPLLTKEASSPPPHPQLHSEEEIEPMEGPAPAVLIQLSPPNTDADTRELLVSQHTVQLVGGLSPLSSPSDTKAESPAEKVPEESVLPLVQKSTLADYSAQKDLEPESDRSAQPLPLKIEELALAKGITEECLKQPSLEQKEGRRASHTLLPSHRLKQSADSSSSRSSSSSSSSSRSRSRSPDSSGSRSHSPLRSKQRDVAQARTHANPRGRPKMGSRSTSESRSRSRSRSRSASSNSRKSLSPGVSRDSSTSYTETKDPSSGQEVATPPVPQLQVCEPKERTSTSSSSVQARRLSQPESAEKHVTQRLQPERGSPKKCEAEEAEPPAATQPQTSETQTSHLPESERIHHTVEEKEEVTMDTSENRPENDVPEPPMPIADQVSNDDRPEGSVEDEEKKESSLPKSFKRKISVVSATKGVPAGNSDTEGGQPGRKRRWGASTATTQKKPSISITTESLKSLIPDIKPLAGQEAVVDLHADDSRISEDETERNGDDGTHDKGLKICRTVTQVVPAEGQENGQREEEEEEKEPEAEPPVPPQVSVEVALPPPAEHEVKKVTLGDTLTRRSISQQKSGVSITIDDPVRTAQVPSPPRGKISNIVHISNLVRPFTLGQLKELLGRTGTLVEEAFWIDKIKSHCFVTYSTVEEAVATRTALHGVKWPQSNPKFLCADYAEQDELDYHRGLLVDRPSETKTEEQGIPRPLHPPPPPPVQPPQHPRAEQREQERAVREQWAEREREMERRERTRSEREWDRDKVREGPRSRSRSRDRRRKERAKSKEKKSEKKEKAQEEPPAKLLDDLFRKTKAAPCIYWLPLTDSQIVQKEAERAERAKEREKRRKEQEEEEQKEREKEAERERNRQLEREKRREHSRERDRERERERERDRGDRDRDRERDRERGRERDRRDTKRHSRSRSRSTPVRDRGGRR
UniProt Q9Y6B7, sequence (Q9Y6B7 whole entry, looked up): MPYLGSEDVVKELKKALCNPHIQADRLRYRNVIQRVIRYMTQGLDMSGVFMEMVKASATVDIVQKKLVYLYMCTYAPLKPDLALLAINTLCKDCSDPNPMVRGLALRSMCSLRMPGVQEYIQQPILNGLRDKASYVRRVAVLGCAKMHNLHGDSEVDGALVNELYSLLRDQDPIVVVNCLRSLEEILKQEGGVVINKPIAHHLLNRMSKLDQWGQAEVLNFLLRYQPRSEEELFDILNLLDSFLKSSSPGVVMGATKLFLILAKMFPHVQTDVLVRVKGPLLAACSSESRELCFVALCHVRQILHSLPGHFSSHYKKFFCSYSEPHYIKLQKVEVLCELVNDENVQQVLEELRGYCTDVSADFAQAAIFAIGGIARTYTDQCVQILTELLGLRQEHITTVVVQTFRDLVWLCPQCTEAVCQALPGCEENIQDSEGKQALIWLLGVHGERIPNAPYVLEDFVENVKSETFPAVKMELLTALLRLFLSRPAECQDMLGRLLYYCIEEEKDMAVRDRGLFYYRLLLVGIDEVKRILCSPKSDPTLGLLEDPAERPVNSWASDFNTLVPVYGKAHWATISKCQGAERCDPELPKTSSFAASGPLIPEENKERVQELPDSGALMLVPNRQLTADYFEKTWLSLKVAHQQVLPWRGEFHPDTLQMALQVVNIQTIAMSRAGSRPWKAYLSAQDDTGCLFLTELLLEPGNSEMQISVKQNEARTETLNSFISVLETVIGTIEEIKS

Target	log2 fold change (ibrutinib)	log2 fold change [1]	log2 fold change (ralimetinib)	log2 fold change [2]	log2 fold change [3]	log2 fold change [4]	log2 fold change [5]	log2 fold change [6]	log2 fold change [7]	log2 fold change [8]
AMMECR1 (UniProt Q9Y4X0)	-0.021	-0.008	0.006	-0.016	0.014	0.009	-0.01	-0.003	-0.027	-0.039
AKR1C3 (UniProt P42330)	-0.033	0.016	-0.028	-0.003	-0.039	0.011	0.247 (active)	0.02	-0.035	0.001
ABL1 isoform 2 (UniProt P00519)	0.157	0.077	0.019	0.024	-0.017	-0.014	-0.01	0.048	0.011	-0.043
AK2 (UniProt P54819)	0.054	-0.022	-0.013	0.027	0.018	-0.018	0.003	-0.018	-0.031	-0.024
AGTPBP1 (UniProt Q9UPW5)	-0.255	0.001	0.013	-0.058	0.008	-0.026	0.051	0.077	0.005	0.012
ACADS (UniProt P16219)	-0.006	0.031	0.004	-0.026	-0.002	-0.041	-0.022	0.004	-0.027	0.018
AK4 (UniProt P27144)	0.06	-0.019	-0.036	-0.016	-0.008	0.021	-0.005	0.012	0.022	-0.017
AKR1C2 (UniProt P52895)	0.031	0.021	-0.043	-0.035	0.025	-0.025	0.038	-0.013	0.018	0.019
ABCD3 (UniProt P28288)	-0.035	-0.083	-0.067	0.064	0.185	0.01	-0.096	-0.028	-0.073	-0.031
AGPS (UniProt O00116)	0.01	-0.004	-0.013	-0.07	-0.065	0.012	0.025	-0.177	-0.005	-0.02
ANKRD52 (UniProt Q8NB46)	0.01	-0.089	-0.002	-0.025	0.022	0.007	-0.058	0.011	0.047	-0.363 (active)
ARMC6 (UniProt Q6NXE6)	0.023	0.005	0.007	-0.005	0.002	-0.013	0.001	-0.011	0.016	0
ANXA13 isoform 2 (UniProt P27216)	0.051	0.092	0.022	0.169	-0.057	-0.034	0.062	0.053	-0.001	0.06
ANP32E (UniProt Q9BTT0)	0.03	-0.009	-0.015	0.001	0.022	-0.051	-0.072	0.011	-0.065	0.063
ANXA5 (UniProt P08758)	-0.009	-0.005	0.014	0.038	-0.026	0.007	0.032	-0.024	0	0.005
ASCC2 (UniProt Q9H1I8)	-0.328 (active)	0.029	0.057	-0.041	0.012	0.004	0.02	0.01	0.064	-0.01
AP1G2 (UniProt O75843)	0.012	-0.087	0.069	0.013	-0.121	-0.109	-0.156	-0.011	0.023	-0.027
ANAPC7 (UniProt Q9UJX3)	-0.007	0.002	0.015	-0.009	0.001	0.01	0.002	0.022	0.023	0.01
ARMCX3 (UniProt Q9UH62)	-0.073	-0.027	0.006	0.013	-0.042	-0.053	-0.029	0.004	0.039	0
ADRM1 (UniProt Q16186)	0.005	-0.009	0.027	-0.007	0.026	-0.028	-0.011	0.019	0.012	-0.01
AP4B1 (UniProt Q9Y6B7)	-0.028	-0.048	-0.044	0	0.034	0.003	-0.027	-0.02	-0.041	-0.041
ACIN1 isoform 5 (UniProt Q9UKV3)	-0.004	-0.015	-0.011	-0.028	-0.021	-0.024	-0.001	-0.042	0.003	-0.016
ANXA1 (UniProt P04083)	-0.001	0.007	-0.003	0.007	0.005	-0.01	0.03	-0.024	0.025	-0.003
ARL1 (UniProt P40616)	-0.029	-0.005	0.027	-0.001	-0.017	0.098	-0.026	0.134	-0.021	-0.027
ABHD17B (UniProt Q5VST6)	0.067	-0.031	-0.053	-0.037	-0.036	-0.076	0.001	0.013	0.127	0.018
ACTBL2 (UniProt Q562R1)	0.001	-0.016	0.006	0.082	-0.034	0.086	0.069	-0.043	0.017	0.123
ARAP1 (UniProt Q96P48)	-0.01	0.002	0.016	0.028	0.003	0.02	-0.01	0.005	0.057	0.006
